A selection: hits, their analogues and other compounds. The true share with any hit is near 21%.
Pf growth 96h – P. falciparum growth inhibition at 96 hours; P. falciparum luciferase reporter growth, 96 h; hit rate 6.9% among 320,000; Potency, µM (top dose mostly 28.7 µM), for inactives: at the top dose activity change, negative = inhibition, most hits filed as inhibitors; also: potency is read from the fitted curve at half-maximal effect; % is scaled to controls: 0 for no effect and ±100 for the full control effect
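Two parasite generations (96 h, 37 C, 5% CO2) of compound exposure in infected erythrocytes (0.05% parasitemia, 2% hematocrit). Luciferase-reporter P. falciparum; decreased luminescence indicates inhibited growth, aimed at apicoplast-acting delayed death.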
HCMV inh – human cytomegalovirus inhibition | HFF cells, HCMV-luciferase reporter, 72 h; stronger effect = lower value | hit rate 4.5% among 410,000 | activity change, negative = inhibition, % at 57.5 µM; in the data active = activity change below about -60%; inconclusive = no clear call, values can overlap the other calls; inactive = above about -39%; also: % is scaled to controls: 0 for no effect and ±100 for the full control effect
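Two compound doses tested in HFFs infected with HCMV-luciferase, MOI 1 PFU/cell, 72 h at 37C. Lysate luminescence read with OneGlo; data normalized against buffer-only and 10uM Salinomycin inhibitor controls.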
HCV inh – inhibitors of hepatitis C virus infection | AID 651820 | hit rate 3.4% among 340,000 | Huh7.5.1 HCVcc-Cre infection, luciferase reporter, 44 h | Potency, µM (titrated, usually from 41.8 µM), for the others: top-dose activity change, negative = inhibition, most hits filed as inhibitors; also: potency is read from the fitted curve at half-maximal effect; % is scaled to controls: 0 for no effect and ±100 for the full control effect
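Whole-lifecycle infectious HCVcc-Cre system; cells 1,000/well, compound then virus (~0.5 moi) added 4 h after plating, 44 h culture. Luciferase read 15 sec following 15 min substrate incubation, room temp.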
Pf growth 48h – inhibits P. falciparum growth in the first generation, 48 h. Potency, µM (top dose mostly 28.7 µM), for the others: top-dose activity change, negative = inhibition, hits mostly inhibitors. P. falciparum luciferase growth in erythrocytes, 48 h. AID 504832. hit rate 5.9% among 310,000; also: potency is read from the fitted curve at half-maximal effect; % is scaled to controls: 0 for no effect and ±100 for the full control effect
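In quantitative HTS format, infected erythrocytes bearing luciferase-reporter parasites were treated for a single generation at 37 C. Luminescence after adding detection reagent served as the growth measure.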
CHX counter-1 – affects cycloheximide protein synthesis inhibition readout, counter-screen; hit rate 12% among 300,000; cell reporter, cycloheximide protein synthesis inhibition counterscreen; max response, %; in the data active = max response mostly above about 13%, no sharp cut-off; inactive = mostly below about 14%; also: read at 38.3 µM for the half of the compounds with a filed dose; 0% is about no effect
Shiga inhibitor – blocks Shiga toxin action in Vero cells | Vero cells, Shiga toxin protein synthesis inhibition reporter | inhibition, % at 38.7 µM | hit rate 9.2% among 290,000 | AID 2315; in the data active = inhibition mostly above about 28%, no sharp cut-off; inactive = mostly below about 43%; also: 0% is about no effect
CHX counter-2 – affects protein synthesis reporter in cycloheximide counter-screen | shares compounds with Shiga inhibitor | Cycloheximide counterscreen, protein synthesis reporter, Shiga toxin assay | Potency, µM (series often up to 38.3 µM), for inactives: at the highest dose activity (activation), usual class: activators | hit rate 3% among 510; calls by dose curve; also: potency is read from the fitted curve at half-maximal effect; 0% is about no effect
CLK4 ADP-Glo – CLK4 (human) kinase inhibition, ADP-Glo confirmation | Potency, µM (titrated, usually from 80 µM), for inactives: at the top dose activity, negative = inhibition, actives largely listed as inhibitors | AID 1969 | hit rate 80% among 65 | recombinant Clk4, RS peptide, ADP-Glo luminescence | shares compounds with Pf growth 48h
Target sequence (Q9HAZ1 whole entry, looked up): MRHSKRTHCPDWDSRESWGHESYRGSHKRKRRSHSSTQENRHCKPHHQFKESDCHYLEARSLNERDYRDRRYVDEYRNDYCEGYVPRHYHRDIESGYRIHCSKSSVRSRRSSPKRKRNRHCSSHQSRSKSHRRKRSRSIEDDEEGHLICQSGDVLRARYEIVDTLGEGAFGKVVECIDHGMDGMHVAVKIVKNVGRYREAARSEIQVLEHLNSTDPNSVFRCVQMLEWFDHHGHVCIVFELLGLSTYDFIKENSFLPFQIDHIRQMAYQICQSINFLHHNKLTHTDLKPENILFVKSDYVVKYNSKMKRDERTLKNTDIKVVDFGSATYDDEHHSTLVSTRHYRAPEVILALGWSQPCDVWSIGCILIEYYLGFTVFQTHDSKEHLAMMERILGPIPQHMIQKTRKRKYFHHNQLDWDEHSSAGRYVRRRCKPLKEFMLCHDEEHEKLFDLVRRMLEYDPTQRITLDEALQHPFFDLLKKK
CLK4 cf ADP-FP – CLK4 (human) inhibition, Transcreener FP confirmation; AID 1983; hit rate 70% among 65; Potency, µM (highest dose often 80 µM), for inactives: at the highest dose activity, negative = inhibition, most hits filed as inhibitors; recombinant Clk4, ADP Transcreener FP, RS peptide; shares compounds with Pf growth 48h
HCV inh confirm – confirmation of hepatitis C virus inhibitors | shares compounds with HCV inh | HCVcc-Cre infectious virus cell assay, luciferase, inhibition | Potency, µM (titrated, usually from 41.8 µM), without a hit: at the top dose activity, negative = inhibition, most hits filed as inhibitors | hit rate 78% among 640 | AID 720575; also: potency is read from the fitted curve at half-maximal effect; nearly all actives have a fitted effect of over 80% in size
HCV cytotox – toxic to HCV host cells, flagging false HCV inhibitors; hit rate 22% among 640; AID 720576; Potency, µM (top dose mostly 41.8 µM), for inactives: at the top dose activity change, negative = cytotoxicity, most hits filed as inhibitors; HCV host cell line cytotoxicity counterscreen; shares compounds with HCV inh;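 also: potency is read from the fitted curve at half-maximal effect; 44 h compound exposure; % is scaled to controls: 0 for no effect and ±100 for the full control effect; nearly all actives have a fitted effect of over 55% in size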
* marks the source's active call; other numbers are inactive results; ? = inconclusive; . = not tested or not shown. Unless noted, calls follow the shape of the dose curve; as a rule, active = well fitted curve in the direction sought with a large enough effect; inconclusive = small, poorly fitted or top-dose-only effect, or another doubt; inactive = no such curve, though single readings can be large; an effect the other way counts as inactive or inconclusive.

SMILES	Pf growth 96h	HCMV inh	HCV inh	Pf growth 48h	CHX counter-1	Shiga inhibitor	CLK4 ADP-Glo	CLK4 cf ADP-FP	others
c1cncc(CNc2ncnc3ccc(-c4cccnc4)cc23)c1	?	14	.	?	.	.	7.9µM*	13µM*
CC1=C(C)C(OCCBr)N(c2cc(O)c(Cl)cc2F)C1=O (stereo not given)	78%	0	14%	11%	5	43*	.	.	CHX counter-2=-3%
Fc1cccc(CNc2ncnc3ccc(-c4ccc5c(c4)OCO5)cc23)c1	2.9µM*	-92*	.	4.1µM*	.	.	0.14µM*	0.089µM*
Clc1ccccc1-c1ccc2ncnc(NCc3ccc4c(c3)OCO4)c2c1	3.7µM*	1	.	8.3µM*	.	.	?	-17%
c1nc(NCc2ccc3c(c2)OCO3)c2cc(-c3ccoc3)ccc2n1	?	.	.	?	.	.	0.71µM*	0.89µM*
COc1cccc(-c2ccc3ncnc(NCc4cccc(C)c4)c3c2)c1	3.7µM*	-86*	.	6.6µM*	.	.	1.3µM*	1.8µM*
COc1ccc(C2C(C(=O)Nc3cccnc3)=C(C)Nc3nc(-c4ccc(OC)c(OC)c4)nn32)cc1 (stereo not given)	.	4	.	.	.	.	.	.
CCOC(=O)C(NCc1ccccc1NC(=O)OC(C)(C)C)c1nnnn1Cc1ccccc1 (stereo not given)	.	24	.	.	.	.	.	.
CCOc1ccccc1OCC(=O)OCC(=O)c1c(N)n(CC(C)C)c(=O)n(C)c1=O	-2%	-4	?	-19%	.	.	.	.	HCV inh confirm=?;HCV cytotox=-90%
COC(=O)C1=C(C(=O)OC)[C@@H]2N(C)c3ccc(OC)cc3[C@@]23C[C@@H](C(=O)OC)N(C(=O)NC2CCCCC2)C3=N1	.	-26	6%	.	.	.	.	.
Clc1ccccc1-c1ccc2ncnc(NCc3cccnc3)c2c1	?	10	.	-5%	.	.	13µM*	?
CCOC(=O)C1=C(C)Nc2ccccc2N=C1NC(=O)C1CCN(C(=O)c2ccccc2C)CC1	.	-12	6%	.	.	.	.	.
COc1cccc(-c2ccc3ncnc(NCc4cccc(F)c4)c3c2)c1	3.7µM*	.	.	6.6µM*	.	.	0.63µM*	0.89µM*
CCn1c(SCC(=O)c2ccccc2)nc2c(c1=O)SC(C)C2 (stereo not given)	30%	-21	?	?	2	7	.	.	HCV inh confirm=?;HCV cytotox=22%
c1cncc(-c2ccc3ncnc(NCc4ccc5c(c4)OCO5)c3c2)c1	?	-22	.	?	.	.	7.1µM*	11µM*
Clc1cccc(-c2ccc3ncnc(NCc4cccnc4)c3c2)c1	13µM*	6	.	?	.	.	4.5µM*	?
CCOC(=O)N1CCN(C(=O)CSc2nnc(-c3ccc(C(C)(C)C)cc3)o2)CC1	-8%	26	2%	-1%	1	-8	.	.
COC(=O)c1c(NC(=O)c2ccn(C)n2)sc2c1CCC2	41%	11	2.8µM*	31%	5	40*	.	.	CHX counter-2=?;HCV inh confirm=0.89µM*;HCV cytotox=16%
Cc1cnc(C=NNC(N)=S)c2cccc(N)c12	.	-20	?	.	.	.	.	.	HCV inh confirm=?;HCV cytotox=-33%
CCOC(=O)c1ccc(NC(=S)N(CCCN2CCCC2)Cc2cccs2)cc1	?	-26	?	0%	-2	-10	.	.	HCV inh confirm=?;HCV cytotox=22%
O=c1c(N2CCCCC2)csc2ccc(F)cc12	.	11	.	.	.	.	.	.
c1cncc(CNc2ncnc3ccc(-c4ccc5c(c4)OCCO5)cc23)c1	4%	24	.	17%	.	.	0.4µM*	0.71µM*
